Source: PubChem BioAssay
GPR151 ag: activates the human receptor GPR151; Q8TDV0; PathHunter beta-arrestin GPR151 cells, luminescence; activation, % at 11.2 µM; actives 1% (n = 650,000); AID 1508602; in the data active = activation above about 4.9%;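 note: 0% = median of compound wells and 100% = cells with positive control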
FBW7 activator: human FBW7 E3 ligase activation, primary screen; normalized activity (activation), % at 26.1 µM; Q969H0; AlphaScreen FBW7–phospho-cyclin E peptide binding, activator screen; actives 0.13% (n = 650,000); AID 1259310; in the data active = normalized activity above about 1.9%;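 note: purified mutant Fbw7 with reduced substrate affinity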
MITF primary: human MITF inhibition, primary screen. O75030. AlphaScreen MITF homodimerization, bead proximity signal. inhibition, % at 2.6 µM. actives 0.91% (n = 650,000). AID 1259374; in the data active = inhibition above about 50%;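 note: 0% = vehicle wells with protein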
TEAD-YAP inh: TEAD-YAP interaction inhibition; HEK-TIYL cells, TEAD-Gal4/YAP UAS-luciferase luminescence; inhibition, % at 9.12 µM; actives 1.4% (n = 640,000); in the data active = inhibition above about 32%;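 note: 0% = median of test compound wells and 100% = reference inhibitor wells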
* = called active by the depositor. Only some compounds are listed: those with a hit (about 3.5% of all), similar ones and a draw of the others.

SMILES	GPR151 ag	FBW7 activator	MITF primary	TEAD-YAP inh
CCCOc1ccccc1/C=C1\SC(N)=NC1=O	0.3	0.0	3.6	7.3
C=CCN1CCN(c2c(NC(=O)c3ccc(Br)o3)cccc2Nc2ccccc2)CC1	-0.1	0.0	12.1	-8.8
Cc1ccccc1OCc1nc2ccc(-c3cn[nH]c3)cc2c(=O)[nH]1	2.2	0.1	-0.9	32.8*
COC(=O)c1ccc(COC(=O)c2ccc(OCc3c(C)noc3C)c(OC)c2)cc1	-0.2	0.1	1.1	-26.5
Cc1ncn(-c2ccc(Nc3nccc(-c4ccc(N5CCCC(CO)C5)c(C#N)c4)n3)cc2)n1 (stereo unspecified)	2.8	0.2	8.5	46.5*
Oc1ccc(CCNc2nc(-c3ccc(N4CCOCC4)nc3)nc3c2ncn3-c2ccccc2)cc1	3.0	0.5	12.0	40.8*
c1ccc(-n2ncc3c(NC4CCCCCCCCCCC4)ncnc32)cc1	0.7	0.0	30.5	-5.1
COc1ccc(Nc2nccc(-c3cncc(N4CCOCC4)c3)n2)cc1OC	1.7	-0.3	-11.0	46.5*
CCCOc1ccc(N2CCN(C(=O)COc3ccc(F)cc3)CC2)nn1	1.3	3.3*	-5.0	7.3
Cn1c(=O)c2c(-c3ccccc3Cl)n(-c3ccccc3N)cc2n(C)c1=O	-0.7	-0.1	-7.3	-34.0
O=C(/C=C/c1ccc2c(c1)OCO2)Nc1ccccn1	-9.1	-1.2	0.4	67.2*
Cc1ncn(-c2ccc(Nc3nccc(-c4ccc(C#N)c(N5CCC(O)CC5)c4)n3)cc2)n1	0.1	0.2	31.2	69.5*
CCN(CC)C(=O)C(C(=O)c1ccccc1)n1cc(Cl)ccc1=O (stereo unspecified)	1.5	0.3	3.3	-0.8
COc1cc(Nc2cc(Nc3ccccc3C(N)=O)ccn2)cc(OC)c1OC	3.3	0.3	15.3	-11.3
CCN1C(=O)S/C(=C/c2cc(C)n(-c3ccc(O)cc3)c2C)C1=O	-0.3	-0.5	4.2	80.0*
Clc1ccccc1-c1cnn2c(NCCc3cccnc3)ccnc12	2.2	0.0	-1.7	65.3*
O=C(COc1ccc(F)cc1)Nc1ccc2c(c1)C(=O)NCCO2	0.6	0.0	8.5	41.5*
Cc1ccc(CN(Cc2ccco2)C(=S)NCC(=O)NCc2ccc3c(c2)OCO3)cc1	1.2	-0.2	6.0	6.8
Cc1c(C(=O)Nc2cccc(C(F)(F)F)c2)sc2ncn(Cc3cccc(F)c3)c(=O)c12	-0.4	0.6	-4.2	7.4
O=[N+]([O-])c1ccc(O)c(/C=N\Nc2nc3ccccc3s2)c1	-2.0	-0.1	8.7	-16.1
S=C(c1cn(Cc2ccc(Cl)c(Cl)c2)c2ccccc12)N1CCCC1	-1.5	-0.1	21.1	1.9
CC(C)Cn1c(=O)c2c(nc3n2CC(C)CN3c2ccc(Br)cc2)n(C)c1=O (stereo unspecified)	3.9	0.6	10.2	-3.7
COc1ccccc1OCCN1C(=O)C(=O)c2cc(Br)ccc21	0.1	-0.1	-0.4	34.0*
Cc1ccc(C(=O)Nc2ccc3c(c2)OCO3)cc1	-4.6	0.0	7.7	44.3*
Cc1cc(C)nc(NS(=O)(=O)c2ccc(NC(=O)c3ccc(S(=O)(=O)N4CCCCCC4)cc3)cc2)n1	-0.6	-0.2	-5.5	-5.9
SMILES	GPR151 ag	FBW7 activator	MITF primary	TEAD-YAP inh
COc1ccc(/C=C2\C=C(c3ccccc3)N(c3ccc(O)cc3)C2=O)cc1	1.8	-0.5	11.3	49.3*
Cc1ccc(C2=CC(c3ccc(F)c(Br)c3)n3c(nc4ccccc43)N2)cc1 (stereo unspecified)	-7.2	-0.1	0.1	51.8*
CCC(C)NC(=O)c1oc2ccc3c(c2c1C)C(=O)CC(C)(C)O3 (stereo unspecified)	-0.2	0.0	8.8	-69.3
Cc1cccc(-n2ncc3c(N4CCOCC4)ncnc32)c1	-6.7	0.0	-1.3	93.3*
O=C(NCCCO)c1ccc(OC2CCN(CCc3ccccc3)CC2)cc1	-0.1	0.0	-1.9	5.2
Cc1ccc(/C=C2\SC(=S)N(/N=C/c3ccc(C)o3)C2=O)o1	0.3	-0.9	54.3*	7.0
COc1ccc2c(c1)OCC(Cc1ccc(OC)c(O)c1)C2=O (stereo unspecified)	3.1	0.1	0.8	49.5*
CCC1(CC)OC(c2ccc(-c3ccccc3[N+](=O)[O-])o2)Nc2ccccc21 (stereo unspecified)	-0.7	-0.1	3.3	6.4
COc1ccc(C(=O)COC(=O)C(NC(=O)c2ccc(Cl)cc2)C(C)C)cc1 (stereo unspecified)	1.2	0.2	0.1	9.2
Cc1nc2cc(NC(=O)c3ccc4c(c3)OCCO4)ccc2s1	-6.6	0.0	6.8	60.8*
CCOc1cc(/C=C2\C(=O)N(c3cccc(Cl)c3)N=C2C)ccc1OC(C)=O	3.3	-0.1	11.6	21.1
O=C(CCl)NCCOc1ccc(Cl)cc1Cl	-0.6	0.1	9.4	41.4*
c1ccc2c(Nc3nc(Nc4ccc(N5CCOCC5)cc4)c4ncn(-c5ccsc5)c4n3)nccc2c1	-1.3	-0.3	16.3	72.6*
COC(=O)C1=CN(C(C)C)C=C(C(=O)OC)C1c1ccccc1Br	-0.6	1.7	3.2	-9.0
NS(=O)(=O)c1ccc(N=Cc2c(O)n(Cc3ccco3)c(=O)[nH]c2=O)cc1	0.5	-0.7	78.7*	8.4
Cc1ccc(-c2csc(NC(=O)c3ccc(S(=O)(=O)N4CCc5ccccc5C4)cc3)n2)o1	1.6	0.1	-10.3	44.5*
C/C(=N\NC(=O)C1COc2ccccc2O1)c1ccco1 (stereo unspecified)	-0.9	0.4	-0.9	39.1*
O=C1CSc2ccc(C(=O)NC3CCCc4ccccc43)cc2N1 (stereo unspecified)	-1.3	-0.1	1.7	58.2*
Cc1nnc2n1NC(c1ccccc1)C(C(=O)Nc1cccc(Cl)c1)S2 (stereo unspecified)	0.2	0.0	12.5	15.9
O=C(Nc1nc(-c2ccccn2)cs1)c1ccc(S(=O)(=O)N2CCOCC2)cc1	-1.1	0.1	48.8	47.8*
COCCNC(=S)N/N=C/c1cc(OC)c(OC)cc1OC	2.7	-0.3	1.2	-0.9
CCC(=O)NC(c1ccccc1)c1cc([N+](=O)[O-])c2cccnc2c1O (stereo unspecified)	-1.2	-0.9	84.0*	-6.1
COc1ccc(C(=O)N/C(=C\c2ccc(F)cc2)C(=O)Nc2ccc([N+](=O)[O-])cc2)cc1	0.2	-0.1	8.8	17.5
COc1cccc(C2=CC(c3cc(Br)ccc3F)n3nnnc3N2)c1 (stereo unspecified)	1.5	-0.1	4.5	46.1*
COCCCNC(=O)/C(C#N)=C/c1cn(Cc2cccc(F)c2)c2ccccc12	0.0	-0.3	13.2	34.6*
SMILES	GPR151 ag	FBW7 activator	MITF primary	TEAD-YAP inh
CC(=O)Nc1ccc(Nc2nc(-c3ccc(C(=O)NC4CC4)cc3)nc3c2ncn3-c2ccccc2)cc1	2.0	0.1	1.3	48.2*
CCCCOc1c(I)cc(C(=O)O)cc1OCC	0.4	0.1	-8.6	-3.1
CC(=O)Nc1cccc(NC(=O)COc2ccc(Oc3ccccc3)cc2)c1	1.0	0.4	20.2	-1.1
Cc1ccc(CN2CCN3C(=O)[C@H](COCc4ccccc4)NC(=O)[C@H]3C2)cc1	0.6	0.0	-1.0	0.7
O=C(CSc1ccccc1)N1CCN(c2nc3ccccc3s2)CC1	-7.4	0.2	3.1	37.5*
COc1ccc(N2CCN(C3=NS(=O)(=O)c4ccccc43)CC2)cc1	0.8	0.0	8.7	5.6
CC1=C(C(=O)OC2CCCCCCC2)C(c2ccc(Cl)cc2Cl)NC(=O)N1 (stereo unspecified)	-1.1	0.1	0.9	-11.1
Cc1cccc(C(=O)OCc2c(C)noc2C)c1C	2.3	0.1	2.4	-3.1
O=S(=O)(Nc1ccc2c(c1)N(S(=O)(=O)c1ccc(F)cc1)CCC2)c1ccccc1F	-1.3	0.0	17.7	-5.1
CC(Oc1cccc(Cl)c1)C(=O)Nc1sc2c(c1C(=O)Nc1cccc3ccccc13)CCCC2 (stereo unspecified)	2.7	0.6	5.5	4.3
